# Experimental data published in PubChem BioAssay AID687016 (The Scripps Research Institute Molecular Screening Center, 2013).
# Screen size: about 370,000 compounds; about 2,800 (0.76%) were called active. The sample holds actives, similar compounds and a random draw of the others, so the mix is not that of the screen. A number with no mark means an inactive call. Cut-off read from the data, not from the text of the source: active = inhibition above about 21%; inactive = the rest.
# Target: E3 ubiquitin-protein ligase UHRF1 (Homo sapiens) (UniProt Q96T88)
# Assay: blockers of UHRF1 binding to methyl-oligo – biochemical, TR-FRET, human UHRF1, single concentration, counter-screen for MBD2 inhibitor project, primary screen (AID 687016);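 note: UHRF1 SRA domain binding a hemimethylated CpG hairpin DNA probe; 0% = median of test compound wells and 100% = reference inhibitor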
# Conditions: UHRF1 binding to methylated oligo, at 4.4 µM, stronger effect = higher value
# Sequence of E3 ubiquitin-protein ligase UHRF1 (Homo sapiens) (Q96T88 whole entry, looked up, the tested form may be a part): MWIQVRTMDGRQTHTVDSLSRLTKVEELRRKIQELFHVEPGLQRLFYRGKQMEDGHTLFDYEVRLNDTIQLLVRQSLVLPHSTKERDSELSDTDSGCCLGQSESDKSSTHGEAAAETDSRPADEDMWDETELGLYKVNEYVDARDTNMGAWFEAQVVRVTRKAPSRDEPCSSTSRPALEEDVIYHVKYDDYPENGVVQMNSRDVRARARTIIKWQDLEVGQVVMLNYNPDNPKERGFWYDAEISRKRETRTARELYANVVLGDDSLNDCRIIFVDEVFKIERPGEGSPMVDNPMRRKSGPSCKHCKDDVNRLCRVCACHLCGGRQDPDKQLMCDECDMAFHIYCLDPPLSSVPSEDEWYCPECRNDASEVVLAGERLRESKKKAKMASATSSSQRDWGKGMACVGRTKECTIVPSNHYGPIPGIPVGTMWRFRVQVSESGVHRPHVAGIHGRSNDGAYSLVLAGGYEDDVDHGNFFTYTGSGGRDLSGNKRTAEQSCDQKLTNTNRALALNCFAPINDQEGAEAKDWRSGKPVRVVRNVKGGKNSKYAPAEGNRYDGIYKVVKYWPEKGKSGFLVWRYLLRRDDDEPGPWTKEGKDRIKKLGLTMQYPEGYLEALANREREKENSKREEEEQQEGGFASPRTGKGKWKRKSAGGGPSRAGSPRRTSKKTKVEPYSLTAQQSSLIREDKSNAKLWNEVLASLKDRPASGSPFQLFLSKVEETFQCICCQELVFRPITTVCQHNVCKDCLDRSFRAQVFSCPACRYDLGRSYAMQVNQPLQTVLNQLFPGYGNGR
row,SMILES,inhibition
1,Cc1c(C(C)c2ccccc2O)[nH]c2ccccc12 (stereo unspecified),-2.42%
2,COC(=O)[C@]12C[C@H](CC(=O)N3CCOCC3)C(=O)N(Cc3ccc(Cl)cc3Cl)C1=C[C@H](COCc1ccccc1)O[C@@H]2C,0.29%
3,C=CCN(C)CC#Cc1ccccc1,1.63%
4,C[C@H]1CN([C@@H](C)CO)S(=O)(=O)c2ccc(Br)cc2O[C@H]1CN(C)C(=O)c1cnccn1,-0.94%
5,Cc1cccc(N2CCN(Cc3c(C)n(C)n(-c4ccccc4)c3=O)CC2)c1C,-0.95%
6,COc1ccc(NC(=O)CSc2nc3ccccc3c(=O)n2C)cc1,40.1% (active)
7,CC(CCN1CCC(C(O)(c2ccccc2)c2ccccc2)CC1)Oc1ccc(C(F)(F)F)cc1 (stereo unspecified),1.26%
8,COC(=O)c1ccc(CNC(=O)C2CCC(=O)N(Cc3cccc(F)c3)C2)cc1 (stereo unspecified),0.28%
9,O=C(NCCOc1ccccc1F)Nc1ccc(Br)cc1,4.11%
10,Nc1ncnc2c1ncn2C1OC(CO)CC1O (stereo unspecified),60.9% (active)
11,C[C@H]1[C@H](NC(=O)c2cccc(N(C)C)c2)CC[C@@]23CCCN2C(=O)CCC[C@@H]13,0.44%
12,COC(=O)[C@]12C[C@H](CC(=O)N3CCOCC3)C(=O)N(Cc3ccc(Cl)cc3Cl)C1=C[C@H](C(C)C)O[C@@H]2C1CC1,-0.21%
13,CC(C)(C)c1ccc(C(=O)Nc2cc(Cl)c(Br)cc2C(=O)O)cc1,3.66%
14,Cc1cc(=O)[nH]c(SCC(=O)Nc2ccc(F)cc2F)n1,-1.2%
15,N#Cc1ccc(OC[C@@H](O)CN2CCC(C(O)(c3ccccc3)c3ccccc3)CC2)c(F)c1,-0.23%
16,COc1ccc(CCn2c(=N)c(C(=O)NCC3CCCO3)cc3c(=O)n4cccc(C)c4nc32)cc1OC (stereo unspecified),24.6% (active)
17,CCOC(=O)N1CCN(C(=O)C[C@@H]2C(=O)N(CCc3ccc(Cl)cc3)C3=CCCC[C@]32C(=O)OCC)CC1,-0.31%
18,C=CCN1C(=O)[C@H](CC(=O)NCCCN2CCCC2=O)[C@@]2(C(=O)OCC)CCCC=C12,1.86%
19,COc1ccc(-n2c(SCC(=O)Nc3ccc4c(c3)OCCO4)nnc2-c2ccc(Cl)cc2)cc1,2.21%
20,CN(CCc1ccccc1)C(=O)Cn1nc(-c2ccccc2)ccc1=O,1.78%
21,COC(=O)C[C@@H]1CC[C@H]2[C@@H](COc3ccc(NS(=O)(=O)CC(F)(F)F)cc3C(=O)N2C)O1,1.54%
22,CSc1nccc(NC(=O)c2ccc(C(C)(C)C)cc2)n1,5.85%
23,CC(CN1CCOCC1)c1ccccc1 (stereo unspecified),55.2% (active)
24,COP(=O)(O)CNC(=O)OCc1ccccc1,-1.09%
25,CCCc1nc2c3ccccc3ccn2c1Cc1ccccc1C(F)(F)F,22.9% (active)
26,CC(C)(C)C1C/C(=C/c2ccco2)C(=O)/C(=C/c2ccco2)C1 (stereo unspecified),99.5% (active)

row,SMILES,inhibition
1,O=C(CN1CCCc2ccccc21)NCc1ccc(F)cc1,-2.07%
2,CC(=O)c1cc(-c2ccc3ccccc3c2)c(=O)n2c1CCC2,-1.09%
3,COc1ccc(CCNC(=O)CSc2nc3c([nH]2)c(=O)n(C)c(=O)n3C)cc1,-0.65%
4,COc1cccc(CNC(=O)CNS(=O)(=O)c2ccc3nc(C)sc3c2)c1OC,-1.45%
5,C=CS(=O)(=O)N(Cc1nnn(Cc2ccccc2)c1Br)[C@H](C(=O)OC)C(C)C,3.67%
6,O=C(Cn1ncc2c3ccccc3n(Cc3ccccc3)c2c1=O)NCc1ccccn1,0.71%
7,CCOc1ccc(N(CC(=O)NCCOc2ccccc2OC)S(=O)(=O)c2ccccc2)cc1,28% (active)
8,Cc1cc(Br)cn2c(Cc3ccccc3C(F)(F)F)c(C3CCCCC3)nc12,11.3%
9,O=C(CN1C(=O)NC2(CCCC2)C1=O)OCCOc1ccc(F)cc1,0.11%
10,CCOc1cc(N2CCOCC2)c(OCC)cc1NC(=O)C1=NN(c2cccc(C)c2)C(=O)CC1,0.92%
11,FC(F)(F)c1ccccc1Cc1c(-c2ccccc2)nc2c3ccccc3ccn12,14.2%
12,COc1cccc(C2=CC(=O)C[C@H](c3ccc(F)cc3)C2)c1OC,-0.67%
13,CC(=O)c1cccc(-c2cnc3c(NC=O)cc(-c4ccc(N(C)C)cc4)cn23)c1,31.6% (active)
14,CC(C)CC1C(=O)N(Cc2cn(CC3CCCCC3)nn2)CCS(=O)(=O)N1Cc1ccc(-c2ccc(Cl)cc2)cc1 (stereo unspecified),-1.68%
15,CC(CCN1CCC(C(O)(c2ccccc2)c2ccccc2)CC1)Oc1ccc([N+](=O)[O-])cc1Cl (stereo unspecified),-2.34%
16,O=C(Nc1cc(Cl)cc(Cl)c1)OCCN1CCCC12CCC(c1ccccc1)CC2 (stereo unspecified),-2.5%
17,CC(C)CSc1nnc(-c2cccnc2)n1Cc1ccccc1,-0.61%
18,CC(C)C(=O)Nc1cccc(NC(=O)c2ccc([N+](=O)[O-])cc2Cl)c1,23.4% (active)
19,COc1ccc(CCNc2nc(C)cc(C)n2)cc1OC,-1.42%
20,COc1ccc(N2C(=O)C(CC(=O)Nc3ccccc3)N(Cc3ccc(OC)c(OC)c3)C2=O)cc1 (stereo unspecified),1.08%
21,CCN(Cc1ccncc1)C(=O)CCc1ccccc1,-1.14%
22,O=C(CCS(=O)(=O)c1ccccc1)Nc1ccc(Cl)c(Cl)c1,3.31%
23,O=C(CCl)NC1CCCCN(Cc2cccc(C(F)(F)F)c2)C1=O (stereo unspecified),0.33%
24,c1coc(CCNc2ncnc3ccc(-c4ccc5c(c4)OCO5)cc23)c1,-3.63%
25,COc1ccc(C(=O)NNc2cc(C)nc(NNC(=O)c3ccc(OC)cc3)n2)cc1,20.7% (active)
